About 83,000 compounds went through this panel and 20% of them were active in at least one assay; those are over-represented in the sample as a whole.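 Each cell line was grown in a 96-well plate and treated with one concentration of compound for 48 hours. Values below 10 were considered active.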 Values without a mark were called inactive. The source made the active and inactive calls.
What was measured:
Assay in all cases: NCI-60 one-dose screen, 48 h (100 = growth as untreated, 0 = no growth, -100 = all killed)
Conditions in all cases: 10 µM unless noted
[1] = test system: T-47D breast
[2] = test system: BT-549 breast
[3] = test system: MDA-MB-435 melanoma
[4] = test system: SW-620 colon
[5] = test system: MCF7 breast
[6] = test system: HCT-116 colon
[7] = test system: HCC-2998 colon
[8] = test system: KM12 colon

| SMILES | growth [1] | growth [2] | growth [3] | growth [4] | growth [5] | growth [6] | growth [7] | growth [8] |
| --- | --- | --- | --- | --- | --- | --- | --- | --- |
| CCN(CC)CC#CCOC(=O)[C@]1(C)CCC[C@@]2(C)[C@H]1CC(C=O)=C1C=C(C(C)C)CC[C@@H]12 | 41.8% | 53% | 76.4% | 57.2% | 68.1% | 36.1% | 94.6% | 55.3% |
| C(=N\Nc1nnn(Cc2ccccc2)n1)/c1ccccc1 | 45.6% | 46.5% | -26.1% (active) | 35.2% | 27.5% | 43.8% | 45.6% | 19.4% |
| CCOC(=O)/C=C/C(=O)[C@H](CC(C)C)NC(=O)[C@H](Cc1ccccc1)NC(=O)OCc1ccccc1 | 8.32% (active) | 69.2% | 75.8% | 13.8% | 19.7% | 47.6% | 99.2% | 94.5% |
| COCCOC(=O)C1=C(C)NC(=S)NC1c1ccc2c(c1)OCO2 (stereo unspecified) | 94.8% | 109% | 104% | 106% | 89.6% | 103% | 109% | 100% |
| COc1ccccc1N1CCN(CCn2c(=O)c3c(c4ccccc4n3C)n(C)c2=O)CC1 | 64.4% | 99.3% | 106% | 98.9% | 93.2% | 98.4% | 104% | 103% |
| CCCN(CCC)CN(CCC)CCC | 102% | 91.4% | 99.4% | 103% | 93% | 95.7% | 104% | 101% |
| CC/C(Cc1ccccc1)=C(\c1ccc(OCCN2CCCC2)cc1)c1ccc(OC(C)=O)cc1 | 51.4% | 93.8% | 69.7% | 89.9% | 24.6% | 78.7% | 56.3% | 70.7% |
| Cc1cc(Nc2nc(N3CCOCC3)nc3ccccc23)n[nH]1 | 72.5% | 61.5% | 57.4% | 79.3% | 47.8% | 40.1% | 83.4% | 10.3% |
| O=C1CCc2c(sc3[nH]c(=S)n(Cc4ccccc4)c(=O)c23)C1 | 6.69% (active) | 10.6% | 15% | 15.4% | 15.8% | 6.51% (active) | 23.9% | 5.93% (active) |
| COc1ccc(/C=N\NC(=O)c2ccncc2)cc1O | 87.3% | 98.1% | 98.5% | 107% | 95.7% | 94.1% | 101% | 94.2% |
| O=C(/C=C/c1ccc(B(O)O)cc1)/C=C/c1ccc(B(O)O)cc1 | 27% | -11.8% (active) | -46.6% (active) | -25.2% (active) | 3.78% (active) | -94.4% (active) | -77.1% (active) | -86.7% (active) |
| CCc1ccc(C(c2ccc(CC)cc2)C(Cl)(Cl)CCl)cc1 | 77.6% | 116% | 102% | 86.8% | 106% | 76.3% | 90.1% | 103% |
| C=C1C(=O)O[C@H]2[C@H]1CC/C(Cn1cc(Cc3c[nH]c4ccccc34)nn1)=C\CC[C@@]1(C)O[C@@H]21 | 1.32% (active) | 44.2% | 13.6% | -58.7% (active) | -61.2% (active) | -89.5% (active) | 61.5% | 67.2% |
| COc1ccc(/C=C/C(=O)c2ccc(NC(=O)c3cc4cc5ccccc5nc4s3)cc2)cc1OC | 87.7% | 104% | 102% | 105% | 80.3% | 91.6% | 104% | 76.3% |
| C=C1C(=O)O[C@H]2[C@H]1CC/C(Cn1cc(Cn3ccc4cc(Cl)ccc43)nn1)=C\CC[C@@]1(C)O[C@@H]21 | -47.6% (active) | 22.8% | 1.14% (active) | -75.7% (active) | -77.5% (active) | -91.5% (active) | 39.1% | 52% |
| O=C(CNC1C2CC3CC(C2)CC1C3)Sc1nnc2sc3ccccc3n12 (stereo unspecified) | 87.2% | 98% | 101% | 94.8% | 88.7% | 93.6% | 113% | 101% |

| SMILES | growth [1] | growth [2] | growth [3] | growth [4] | growth [5] | growth [6] | growth [7] | growth [8] |
| --- | --- | --- | --- | --- | --- | --- | --- | --- |
| CSc1ncnc2c1ncn2C1CCCO1 (stereo unspecified) | 107% | 102% | 101% | 116% | 104% | 101% | 113% | 110% |
| Nc1c(C(=O)Nc2cccc3c2OCCO3)sc2nc3c(cc12)C(=O)CCC3 | 36.5% | 62.7% | -60.4% (active) | 25.2% | 18.6% | 33.8% | 46.6% | 23.4% |
| Cc1ccc2cnc(N)c(C#Cc3cncc(C(=O)Nc4ccc(CN5CCN(C)CC5)c(C(F)(F)F)c4)c3)c2c1 | -65.2% (active) | -75.1% (active) | -96.6% (active) | -86.1% (active) | -85.8% (active) | -36.1% (active) | -82.9% (active) | -82.6% (active) |
| C#Cc1nc(Nc2cc(C)[nH]n2)c2ccccc2n1 | -36.8% (active) | -34.9% (active) | -75.5% (active) | -25.6% (active) | -25.8% (active) | -12.7% (active) | -91% (active) | -73.1% (active) |
| NC1=CC(=O)C(=O)c2ccccc21 | 56.4% | 90.4% | -72.4% (active) | 98.9% | 86% | 63.4% | 95% | 95.7% |
| Cn1c(=O)c2c(ncn2CC[N+](C)(C)C)n(C)c1=O | 88.8% | 115% | 104% | 106% | 99.9% | 100% | 102% | 105% |
| CCCCCCCCCC(=O)Oc1ccc(/C(=C(/C)Cc2cccc(OC)c2)c2ccc(OCCN(C)C)cc2)cc1 | 69.4% | 108% | 103% | 104% | 58.2% | 102% | 100% | 104% |
| CCN(CC)CCC(=O)c1ccc(OC)c2ccccc12 | 29.1% | 79.6% | 102% | 93% | 11.9% | 88.4% | 90.8% | 81.8% |
| CC(=O)OCC1OC(OC2=C(CC=C(Cl)Cl)C(=O)c3ccccc3C2=O)C(OC(C)=O)C(OC(C)=O)C1OC(C)=O (stereo unspecified) | -18.2% (active) | 71.2% | 89.9% | 22.9% | 19.9% | 31.6% | 102% | 82.2% |
| c1ccc2c(Nc3cccc4ccccc34)cccc2c1 | 65.2% | 62.8% | -27.7% (active) | 19% | 43.9% | 30.3% | 78.4% | 33.6% |
| Cc1cccc(NC(=O)c2sc3nc4c(cc3c2N)C(=O)CCC4)c1 | 44% | 41.6% | -52.8% (active) | 26.6% | 22.6% | 29.3% | 33.7% | 21.4% |
| O=C1C=CC(=O)c2c1nc1n2CCCC1 | 86.7% | 95.2% | -68.5% (active) | 62.3% | 57.8% | 91.9% | 57.6% | 75% |
| Oc1cc(O)c2c(=S)cc(-c3ccc(Cl)cc3)oc2c1 | 0.614% (active) | 38.4% | 25.9% | 41.5% | 6.22% (active) | 17.6% | 57.7% | 38.7% |
| CN1/C(=C\C=C\C2=[N+](C)c3ccccc3C2(C)C)C(C)(C)c2ccccc21 | -9.24% (active) | -17.7% (active) | -48.9% (active) | 8.18% (active) | -2.53% (active) | 0.854% (active) | -60.8% (active) | -64.9% (active) |
| O=C1c2cccnc2C(=O)c2c1c(C(=O)OCCN1CCOCC1)c1ccccn21 | 9.37% (active) | -13.3% (active) | -36% (active) | 6.61% (active) | -45.9% (active) | -1.07% (active) | 10.7% | 22.2% |
| COc1cccc(-c2nc3sccn3c2-c2ccnc(NCCCNS(=O)(=O)c3ccccc3)c2)c1 | -8.88% (active) | 2.07% (active) | 38.5% | 59% | 46.2% | 12.2% | 67.4% | 29.2% |
